In PubChem BioAssay AID803 (The Scripps Research Institute Molecular Screening Center, 2007):
In all, about 140,000 compounds went through this assay and about 680 (0.49%) were called active. Shown is part of a subset that was picked to be rich in actives. A number with no mark means an inactive call. Rule as the data show it: active = activation above about 5% (passing the limit was not always enough); inactive = the rest.

Target: Galanin receptor type 2 (Homo sapiens) (UniProt O43603)
Experiment: GALR2 receptor agonists, primary screen, cell-based (AID 803);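 also: 0% = vehicle buffer wells and 100% = reference agonist at full effect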
Details: GALR2-expressing cells, agonist activation read-out; at 5.6 µM; hits give high values

Chain of Galanin receptor type 2 (Homo sapiens) (O43603 whole entry, looked up): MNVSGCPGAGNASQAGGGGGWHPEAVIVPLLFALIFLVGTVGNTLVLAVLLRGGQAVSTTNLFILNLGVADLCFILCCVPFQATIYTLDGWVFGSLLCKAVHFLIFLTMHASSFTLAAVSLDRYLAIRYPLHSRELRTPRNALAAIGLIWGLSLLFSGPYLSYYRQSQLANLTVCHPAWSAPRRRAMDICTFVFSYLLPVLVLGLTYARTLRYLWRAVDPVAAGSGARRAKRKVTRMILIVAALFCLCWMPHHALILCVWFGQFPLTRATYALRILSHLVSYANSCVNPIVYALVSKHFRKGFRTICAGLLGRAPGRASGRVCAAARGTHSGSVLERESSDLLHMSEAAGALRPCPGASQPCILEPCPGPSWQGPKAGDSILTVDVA

SMILES	activation
Cc1c(C(=O)c2cccc([N+](=O)[O-])c2)c2ccccn2c1CCC#N	0.65%
NCCCC[C@@H]1NC(=O)[C@H](CCC(=O)O)NC(=O)c2cc([N+](=O)[O-])cc(I)c2NCC[C@@H](C(N)=O)NC1=O	-0.98%
COc1cc(NS(=O)(=O)c2ccc(N=Cc3c(C)[nH]n(-c4ccccc4)c3=O)cc2)nc(OC)n1	-4.11%
Cn1nccc1CNC(=O)c1ccnn1C	-2.14%
CC(=O)c1sc(N/N=C\c2ccc(C)cc2)nc1C	2.02%
CC(C)C(=O)Nc1cccc(NC(=O)c2ccc([N+](=O)[O-])cc2Cl)c1	7.57% (active)
OC(COc1cccc2ccccc12)CN1CCN(c2ccccn2)CC1 (stereo unspecified)	14.5% (active)
CCOc1ccccc1NC(=O)CCc1ccc(C)o1	-0.84%
CC(C)(C)c1ccc(C(=O)NCCn2c(N)c(C#N)c3nc4ccccc4nc32)cc1	6.59% (active)
Cc1cc(C)nc(NC(=O)C(C)N2C(=O)c3ccccc3C2=O)n1 (stereo unspecified)	-2.31%
c1ccc2c(c1)CSc1sccc1C2=C1CCNCC1	-2.25%
COc1ccccc1C1SCCN1C(=O)c1ccc([N+](=O)[O-])cc1 (stereo unspecified)	0.57%
O=C(CSc1ncn[nH]1)Nc1ccnc2ccccc12	-2.63%
COc1ccc(OCc2cn3c(C)cc(C)nc3n2)cc1	-0.2%
OC(COCC1COc2ccccc2O1)CN1CCN(c2ccc(F)cc2)CC1 (stereo unspecified)	-0.37%
Cc1ccc(NC(=S)NCCN2CCOCC2)cc1	-2.96%
O=C1N(c2ccc(Cl)cc2)C(c2ccc(Cl)cc2)N2CCCN12 (stereo unspecified)	-0.59%
Cc1cccc2cc(CN(Cc3ccc4c(c3)OCO4)Cc3nnnn3C3CCCC3)c(=O)[nH]c12	5.7% (active)
Cc1nc2nc(SCC(=O)NCc3ccco3)nn2c(C)c1Cc1ccccc1	0.05%
CCN(CC)c1ccc(S(=O)(=O)N2CCOCC2)cc1NC(=O)CSc1cccc[n+]1[O-]	-0.35%
COc1cc(/C=N\NC(=O)c2nonc2N)c(OC)cc1Br	-0.75%

SMILES	activation
CC(=O)NNC1=Nc2ccccc2N(C)C(C)C1 (stereo unspecified)	-1.09%
Cc1noc(/C=C/c2ccco2)c1S(=O)(=O)N1CCC(C(=O)Nc2ccc(Cl)cn2)CC1	-1.28%
CNC(=S)NNC(=O)c1sccc1OCc1ccccc1	-1.56%
Cc1cccc(OCC(O)Cn2c(=N)n(CCN3CCOCC3)c3ccccc32)c1 (stereo unspecified)	-1.56%
COc1ccc(NC(=O)CN2C(=O)C(c3ccccc3)=NC23CCCCCC3)cc1OC	-2.09%
CCC(c1nnnn1C1CCCC1)N(Cc1cccs1)Cc1cc2cccc(C)c2[nH]c1=O (stereo unspecified)	-1.09%
Cc1csc(NC(=O)c2ccc(-c3ccc(Cl)cc3Cl)o2)n1	8.53% (active)
CCc1ccc(Oc2coc3cc(OC(=O)c4cc5ccccc5oc4=O)ccc3c2=O)cc1	0.76%
O=C(COC(=O)CCCNC(=O)c1ccc(Cl)cc1)Nc1cc(Cl)ccc1Cl	-0.66%
COCCN(CCOC)S(=O)(=O)c1ccc(C(=O)Nc2nc3c(s2)CCc2ccccc2-3)cc1	12.8% (active)
CN(C)S(=O)(=O)c1cccc(NC(=S)N/N=C/C(=O)c2ccccc2)c1	0.25%
O=C(O)c1cccc(N2C(=O)Nc3ccccc3N2O)c1	-0.65%
COc1cccc(N2CCN(C(=O)Nc3ccc4c(c3)NC(=O)CO4)CC2)c1	-2.77%
C=CCn1c(CCNC(=O)c2cccs2)n[nH]c1=S	-1.14%
COc1cccc(/C=N/NC(=O)CNC(=O)c2ccc(S(=O)(=O)N3CCOCC3)cc2)c1OC	-1.42%
CCc1ccc(-c2nn(-c3ccccc3)cc2CSC(=N)N)cc1	5.34% (active)
O=C(O)c1ccc(NC(=O)c2cccs2)cc1	-3%
CCOC(=O)Cc1csc(NC(=O)Nc2ccccc2)n1	-2.31%
C/C(=N\N=C(N)N)c1ccc(Cl)cc1	-2.59%
O=C(Cn1nnc(-c2ccccc2)n1)N/N=C/c1ccc(-c2ccc(Cl)cc2)o1	-0.89%
COc1ccc(C(=O)Nc2ncc3c(n2)-c2ccccc2CC3)cc1	-1.58%

SMILES	activation
COc1cc2c(cc1/C=C1/NC(=O)N(c3ccccc3)C1=O)OCO2	1.22%
Cc1ccsc1C(C(=O)NC1CCCCC1)N(C(=O)Cc1cccs1)C1CC1 (stereo unspecified)	0.48%
N#Cc1c(C(F)(F)F)cc(-c2ccccc2)nc1SCC(=O)N1CCOCC1	-2.74%
O=C(Cn1nnc(-c2ccccc2)n1)NCc1ccccc1	-0.65%
CCOc1ccc2nc(Nc3nc4ccc(NC(C)=O)cc4s3)sc2c1	35.2% (active)
CCCNC(=O)c1c(N)n(-c2ccc(S(N)(=O)=O)cc2)c2nc3ccccc3nc12	35.1% (active)
FC(F)(F)c1cc(-c2cccs2)nc(NCc2ccco2)n1	-1.85%
CCOC(=O)c1c(C)c(C(=O)NCCc2ccc(S(N)(=O)=O)cc2)c(C)n1CC	-2.14%
CC(C)Cn1c(N)c(C(=O)NCc2cccs2)c2nc3ccccc3nc21	29.6% (active)
Cc1cc(C)nc(-n2ncc3c2CC(c2ccc(C(C)C)cc2)CC3=O)n1 (stereo unspecified)	0.11%
CC1Cc2ccccc2N1C(=O)CSc1nnc(-c2ccc(S(=O)(=O)N3CCCC3)cc2)n1C (stereo unspecified)	-1.17%
CCOc1ccccc1NC(=O)c1cccnc1	0.49%
O=C(NCC1CCCO1)/C(=C/c1ccc(Cl)cc1)NC(=O)c1ccccc1 (stereo unspecified)	-1.2%
COc1ccc(C2=NN(C(=O)c3cccnc3)C(c3ccccc3)C2)cc1 (stereo unspecified)	-0.17%
COc1cc(CN2CC(C)CC(C)C2)cc([N+](=O)[O-])c1O (stereo unspecified)	0.36%
C=CCn1c(P(C)(=O)O)nc2ccccc21	-0.16%
CCOC(=O)Cc1csc(NC(NC(=O)OCC)(C(F)(F)F)C(F)(F)F)n1	-2.02%
CNC(=S)N/N=C/c1cn(Cc2ccc(C)cc2)c2ccccc12	-1.46%
CCOc1cc(C2C(C(=O)OC)=CN(C3CCCC3)C=C2C(=O)OC)cc(Br)c1O	2.25%
